Results reported in PubChem BioAssay AID686928 (Broad Institute, 2013).
Potency and affinity values are given separately. Active and inactive are the calls of the source. Entries that show only a call come without a potency. The rule behind the calls is not given here.

Assay: human cervical cancer cell viability loss – 24 h, plate reader, dry powder, cytotoxicity control, dose response (AID 686928)

| Compound | outcome |
| --- | --- |
| CCCCCCCCCC(=O)C(O)CC (configuration not stated) | inactive |
| CCn1nnnc1N | inactive |
